Data from the supplement of paper PMC6555819.

What was measured:
Assay in all cases: PBM binding z-score (relative to random genomic background probes); higher = stronger binding; sequences stand for … in GC…GCGATTGACAGCGTAGAATGAAGG
[1] = test system: FXR:RXRa (NR concentration 270 nM, RXRa partner concentration 90 nM)
How it was run: (§1)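 For binding z-scores, the reference was random background probes on custom Agilent 4×180K protein-binding microarrays. These arrays were incubated 1 h with ligand-free nuclear receptor dimers in PBS pH 7.4, 2% milk, 0.02% Triton X-100, 1 mM DTT, 0.2 mg/mL BSA and 0.4 mg/ml salmon testes DNA. Fluorescence was scanned after antibody detection of each partner (one per run) and regression-normalized.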

[2] = test system: LXRa:RXRa (NR concentration 270 nM, RXRa partner concentration 90 nM)
How it was run: as §1

[3] = test system: LXRa homodimer (NR concentration 270 nM)
How it was run: as §1

[4] = test system: LXRb:RXRa (NR concentration 270 nM, RXRa partner concentration 90 nM)
How it was run: as §1

[5] = test system: LXRb homodimer (NR concentration 270 nM)
How it was run: as §1

[6] = test system: PPARa:RXRa (NR concentration 270 nM, RXRa partner concentration 90 nM)
How it was run: as §1

[7] = test system: PPARg:RXRa (NR concentration 180 nM, RXRa partner concentration 90 nM)
How it was run: as §1

[8] = test system: PPARg:RXRa 270nM:90nM, anti-RXR (NR concentration 270 nM, RXRa partner concentration 90 nM)
How it was run: as §1

[9] = test system: PPARg:RXRa 30nM:10nM, anti-RXR (NR concentration 30 nM, RXRa partner concentration 10 nM)
How it was run: as §1

[10] = test system: PPARg:RXRa 90nM:30nM, anti-RXR (NR concentration 90 nM, RXRa partner concentration 30 nM)
How it was run: as §1

[11] = test system: PPARg:RXRa DBDmut IVT, anti-RXR (DBD mutation: RXRa K156A/R161A, NR concentration 270 nM, RXRa partner concentration 90 nM)
How it was run: as §1

[12] = test system: PPARg:RXRa IVT, anti-PPARg (NR concentration 270 nM, RXRa partner concentration 90 nM)
How it was run: as §1

[13] = test system: PPARg DBDmut:RXRa IVT, anti-PPARg (DBD mutation: PPARg1 K132A/R137A, NR concentration 270 nM, RXRa partner concentration 90 nM)
How it was run: as §1

[14] = test system: PPARg DBDmut IVT, anti-PPARg (DBD mutation: PPARg1 K132A/R137A, NR concentration 270 nM)
How it was run: as §1

[15] = test system: PPARg homodimer (NR concentration 180 nM)
How it was run: as §1

[16] = test system: PXR:RXRa (NR concentration 270 nM, RXRa partner concentration 90 nM)
How it was run: as §1

[17] = test system: PXR homodimer (NR concentration 270 nM)
How it was run: as §1

[18] = test system: RARa:RXR (NR concentration 270 nM, RXRa partner concentration 90 nM)
How it was run: as §1

[19] = test system: RARa homodimer (NR concentration 270 nM)
How it was run: as §1

[20] = test system: RARb:RXRa (NR concentration 270 nM, RXRa partner concentration 90 nM)
How it was run: as §1

Sequence	PBM binding z-score [1]	PBM binding z-score [2]	PBM binding z-score [3]	PBM binding z-score [4]	PBM binding z-score [5]	PBM binding z-score [6]	PBM binding z-score [7]	PBM binding z-score [8]	PBM binding z-score [9]	PBM binding z-score [10]	PBM binding z-score [11]	PBM binding z-score [12]	PBM binding z-score [13]	PBM binding z-score [14]	PBM binding z-score [15]	PBM binding z-score [16]	PBM binding z-score [17]	PBM binding z-score [18]	PBM binding z-score [19]	PBM binding z-score [20]
CAAACTAGGTCAAAGGTTAAAGTCGAGCCAACCA	7.41	5.99	2.37	5.56	1.22	7.61	13.6	11.3	13	13.7	8.92	9.36	6.93	5.38	5.15	5.99	0.433	8.12	2.07	5.01
CAAACTAGCTCACCGGAAGGTCAAAGTCCGCATG	2.99	3.06	3.46	3.43	1.02	3.16	0.628	1.58	0.364	0.774	0.993	1.36	-0.25	0.542	2.25	3.37	1.23	3.64	0.685	3.17
TTACCAAGGCGAAGGTCGTTGATCCCTCTGTAGA	1.8	1.55	-0.229	1.43	-0.992	2.44	3.98	5.81	3.02	5.86	0.0514	1.72	-0.587	-0.677	1.25	1.16	0.0255	1.26	-0.525	0.787
CCGACTGGGCCAAAGGTTACCATACTCAGTACGA	1.06	1.26	0.13	2	-0.974	5.39	10.7	9.42	9.58	10.6	3.77	5.5	0.219	-0.431	1.31	1.75	-0.189	3.1	0.224	2.22
TCTACTAGTTGATTAGGGCAACCGAAACAGCGGA	-0.0181	-0.4	-0.422	0.0832	-0.553	0.777	0.366	1.66	3.06	2.31	1.59	1.11	-0.0224	-0.068	-0.343	0.00114	-0.203	0.226	-0.458	0.694
TCTTGTAGATCCACAGGAGGTTAAGAAAGATCGA	0.0862	1.26	-0.232	1.08	-0.363	1.05	-0.0307	1.43	2.66	1.83	1.11	0.557	0.829	0.516	-0.676	0.82	-0.22	1.22	0.176	0.506
CCGACTCGGGCATAAGGTTACCATAAGCCAGCCC	0.235	2.34	-0.549	0.615	-1.1	1.14	0.783	1.19	-0.332	0.652	0.661	-0.167	-1.02	-2	0.278	0.0235	-0.204	0.884	-0.315	1.36
ACTAGTTGGTCAGCTGAGGCCACACACAATTCGG	0.531	-0.313	-0.2	-0.129	-0.143	-0.0104	0.761	-0.157	-0.382	-0.207	0.674	0.964	0.862	0.728	0.0249	1.11	-0.242	1	-0.472	1.13
